What was measured:
Assay type in all cases: functional
Plasmodium falciparum [1] = test: GSK_TCMDC: Inhibition of Plasmodium falciparum 3D7 in whole red blood cells, using parasite LDH activity as an index of growth. Test compounds present at 2uM
Plasmodium falciparum [2] = test: GSK_TCMDC: Inhibition of Plasmodium falciparum Dd2 in whole red blood cells, using parasite LDH activity as an index of growth. Test compounds present at 2uM
HepG2 = test: GSK_TCMDC: Percent inhibition of human HepG2 cell line. Test compounds present at 10uM.

SMILES	Inhibition (Plasmodium falciparum [1]) [%]	Inhibition (Plasmodium falciparum [2]) [%]	Inhibition (HepG2) [%]
Cc1ccc(Nc2nnc(SCC(=O)Nc3ccc(CN4CCCC4)cc3)s2)cc1	91	0	4
O=C(NCC1CCN(Cc2ccsc2)C1)c1cc(-c2cccc(C(F)(F)F)c2)cs1.O=C(O)C(F)(F)F (stereo unspecified)	98	15	37
Cc1cc(=NN=Cc2ccc(Cl)cc2)c2ccc(F)cc2[nH]1	100	87	6
CC1(C)[C@H]2CC[C@@H](CNc3nc(NCCc4c[nH]cn4)nc(Nc4ccc(Oc5ccccc5)cc4)n3)[C@@H]1C2	99	86	2
O=S(=O)(Nc1cccc(CCN2CCCCC2CCN2CCCC2)c1)c1ccc(Oc2ccccc2)cc1 (stereo unspecified)	94	1	52
CC(=O)c1cc(N2CCCC2)ccc1N	97	97	1
OC(CNCc1ccccc1OCc1ccccc1)c1cccc(Br)c1 (stereo unspecified)	100	97	0
COc1nc2c(CCN3CCC(NCc4ccc5c(c4)NCCO5)CC3)c(Cl)cnc2cc1F.Cl	100	98	23
N#CCSc1nnc(-c2ccccc2)c2ccccc12	84	73	5
CCC1CN(CCCn2c3ccccc3c3ccccc32)C(CC)CN1.Cl (stereo unspecified)	89	0	69
CC(=O)Nc1ccc(CN(Cc2ccc(F)cc2)Cc2cccc(Oc3ccccc3)c2)cc1	88	82	0
CCCC(C)Nc1nc(C)cc(NCCC(=O)Nc2ccc(OC)cc2)n1.O=C(O)C(F)(F)F (stereo unspecified)	97	2	12
CCn1cc(CN2CCCC(C(=O)Nc3ccc(-c4nc5ccccc5[nH]4)cc3)C2)c(C)n1 (stereo unspecified)	100	28	22
CN1CCc2ccc(NC(=O)Nc3ccc(Cl)c(Cl)c3)cc2C1	80	22	0
CC(C)CC1c2[nH]c3ccccc3c2CCN1C(=O)CCc1ccccc1 (stereo unspecified)	92	82	0
CC1(C)NC(=N)N=C(NOCC=Cc2ccccc2)N1	98	2	35
CC1=C(C(=O)Nc2cc3cn[nH]c3cc2F)C(c2cccc(NS(C)(=O)=O)c2)CC(=O)N1 (stereo unspecified)	96	97	0
O=C(N[C@H](CC1CCCCC1)C(=O)NC1CCCc2ccccc21)c1ccc(O)c(-c2cccc([N+](=O)[O-])c2)c1 (stereo partly specified)	99	98	0
CC(C)(C)c1ccc(N2C(N)=NC(N)=NC2(C)C)cc1.Cl	93	0	27
CC1(C)CC2CC(C)(CN2C(=O)c2cc(C(C)(C)C)nn2Cc2ccccc2)C1 (stereo unspecified)	86	77	0
O=C(Nc1ccc(S(=O)(=O)N2CCCCC2)cc1)c1cc(-c2ccccc2O)n[nH]1	94	81	13
CCCCCCCCNCCCSCCCNCCCCCCCC.Cl	97	47	63
CC(C)c1ccc(CN2CCC(NC(=O)c3ccc(-c4ccccc4F)s3)CC2)cc1.O=C(O)C(F)(F)F	81	13	46
O=C(Nc1ccccc1)NC1CCN(CCC2(c3ccc(Cl)c(Cl)c3)COCN(C(=O)c3ccccc3)C2)C1 (stereo unspecified)	92	81	23

SMILES	Inhibition (Plasmodium falciparum [1]) [%]	Inhibition (Plasmodium falciparum [2]) [%]	Inhibition (HepG2) [%]
O=C(COc1ccc(C(=O)c2ccccc2)cc1)Nc1nccs1	94	18	0
Cc1c(CNCCCNc2cc(=O)c3ccccc3[nH]2)sc(C(F)F)c1Br.Cl	98	29	0
COc1ccc(C(=O)Nc2ccc3oc(-c4ccc(C(F)(F)F)cc4)cc3c2)cc1CCCN(C)C	98	27	98
Fc1ccc(NC(S)=NN=Cc2ccccn2)cc1	95	67	56
CCn1cc(C=C2Oc3c(ccc(O)c3CN3CCCCC3C)C2=O)c2ccccc21 (stereo unspecified)	94	80	0
O=C(NC1CCCCC1)N(Cc1ccc(-c2cccc(CNC3CCCC3)c2)cc1)C1CCN(Cc2ccccc2)CC1.O=C(O)C(F)(F)F	95	59	52
COc1ccc(CN2CCC(CNCC(c3ccccc3)c3ccccc3)CC2)cc1.O=C(O)C(F)(F)F	100	95	84
Cc1cccc2nc(-c3cccc(-c4ccc(NC(=O)COC(C)C)cc4)c3)[nH]c12	82	11	0
CCCCCCNc1cc(C)nc2ccc(OC)cc12.Cl	100	94	19
Cc1cccc2nc(-c3cccc(-c4cccc(NC(=O)Nc5ccc(F)c(F)c5F)c4)c3)[nH]c12	100	99	32
Br.Oc1ccc(CCNCCCCCCNCCc2ccc(-c3ccccc3)cc2)cc1O	100	8	72
CCCC(C)c1ccc(N2C(N)=NC(N)=NC2(C)C)cc1.Cl (stereo unspecified)	90	7	51
Cc1noc(C)c1-c1cccc(CNCc2ccc(-c3ccc(-c4nc5cc(F)ccc5[nH]4)s3)cc2)c1.O=C(O)C(F)(F)F	100	93	45
CC(=O)Nc1ccc(CN(Cc2ccc(C)cc2)Cc2cccc(Oc3ccccc3)c2)cc1	84	87	34
CCC1(CC)NC(N)=NC(=N)N1OCc1ccc(Cl)c(Cl)c1.Cl	94	49	49
Fc1cccc2sc(Nc3nc(-c4ccccn4)cs3)nc12	95	97	30
Cc1cc(OCCCN2CCC(NS(=O)(=O)c3cccc(Br)c3)C2)c2ccccc2n1 (stereo unspecified)	86	40	13
COc1ccc(Cl)c(CC2c3cc(O)c(Cl)cc3CCN2C)c1.Cl (stereo unspecified)	98	72	9
Cc1c(O)cccc1Nc1ccnc2ccc(C(F)(F)F)cc12.Cl	96	51	0
O=C(/C=C/c1ccc(Cl)c(Cl)c1)NC1CCC(CN2CCC(Cc3c[nH]c4ccccc34)CC2)CC1 (stereo unspecified)	100	9	25
C#CCCC(=O)Nc1cccc(-c2cccc(-c3nc4cc(C(F)(F)F)ccc4[nH]3)c2)c1	90	45	14
CCCC(C)NC[C@@H](O)[C@H](Cc1ccccc1)NC(=O)c1cc(C2CCCC2)cc(N2CCCCS2(=O)=O)c1.Cl (stereo partly specified)	98	99	8
CCN(CC)CCN(Cc1ccc(-c2ccc(C(F)(F)F)cc2)cc1)C(=O)Cn1c(CCc2cccc(F)c2F)nc(=O)c2cccnc21.O=C(O)C(O)C(O)C(=O)O	100	89	75

— ChEMBL document CHEMBL1157539, “Thousands of chemical starting points for antimalarial lead identification” (Nature, 2010)
